This note sets out measurements from PubChem BioAssay (NCATS).

Inconclusive results are not listed. Unmarked numbers belong to inactive results. Calls follow the shape of the dose curve; as a rule, active = well fitted inhibition curve with a large enough effect; inconclusive = small, poorly fitted or top-dose-only effect; inactive = flat fitted curve, though single readings scatter.
% is scaled to controls: 0 for no effect and ±100 for the full control effect.

Sequence of Calcium and integrin-binding protein 1 (Homo sapiens) (Q99828 whole entry, looked up): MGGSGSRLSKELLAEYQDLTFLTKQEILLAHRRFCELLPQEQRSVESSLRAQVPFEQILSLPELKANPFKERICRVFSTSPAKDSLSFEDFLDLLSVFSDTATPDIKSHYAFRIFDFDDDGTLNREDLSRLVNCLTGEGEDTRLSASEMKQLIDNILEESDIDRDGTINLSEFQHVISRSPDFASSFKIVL

The experiment concerns the target Calcium and integrin-binding protein 1 (Homo sapiens) (UniProt Q99828). Description: Primary qHTS for Identification of Calcium Integrin Binding Protein 1 (CIB1) Competitor (AID 1508620).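 Also: GST tagged CIB1 binding a fluorescein labelled alphaIIb integrin peptide tracer; top concentration of the series differs between compounds.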 The settings on record: CIB1-GST / FITC-alphaIIb peptide fluorescence polarization; series mostly up to 114 µM; activity change, negative = inhibition: at the top concentration. Put shortly:
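CIB1-GST (1 uM final) and compound incubated 15 min at room temperature before adding FITC-alphaIIb peptide tracer (100 nM final). Competition for binding read by fluorescence polarization (ex 480, em 540) after another 15 min at room temperature.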
For `CC(=O)O[C@H]1C[C@@](O)(C(C)C)C2[C@@H](OC(=O)c3ccc(O)cc3)C[C@@]3(C)O[C@H]3C[C@]21C` (stereo not given in full), the “activity change, negative = inhibition” value is -0.705% [at 57.7 µM]. Regarding `O=C(c1cc2c(cc1F)OC(c1ccc(F)cc1)(c1ccc(Cl)cc1Cl)O2)N1CCOCC1` (stereo not given), the “activity change, negative = inhibition” value was 3.44%. Take `C=CC(C)(C)c1[nH]c2cc3c(cc2c1CC1NC(=O)C2=CCCN2C1=O)C=CC(C)(C)O3` (stereo not given): the “activity change, negative = inhibition” value is -0.0061% [at 57.7 µM]. For the compound `Cn1nnc(-c2ccc(-c3ccc(N4C[C@H](COP(=O)(O)O)OC4=O)cc3F)cn2)n1`, the “activity change, negative = inhibition” value is -2.9%. Regarding `C/C1=C\C[C@]2(C)C(=O)C(O)=C([C@H](C)CO)[C@H]2C/C=C(\C)[C@@H](O)CC/C(C)=C/CC1`, the “activity change, negative = inhibition” value is 0.773% [at 57.7 µM]. Next, `CC(O)/C=C/C1C(C)C(O[C@@H]2O[C@H](CO)[C@@H](O)[C@H](O)[C@H]2O)C(O)CC1(C)C` (stereo not given in full): 5.02% [at 57.7 µM]. As for `OC/C=C/c1ccc(O[C@@H]2O[C@H](CO)[C@@H](O)[C@H](O)[C@H]2O)cc1`, the “activity change, negative = inhibition” value is 5.47% [at 57.7 µM].

As to `CC[C@]1(O)CC2CN(CCc3c([nH]c4ccccc34)[C@@](C(=O)OC)(c3cc4c(cc3OC)N(C=O)[C@H]3[C@@](O)(C(=O)OC)[C@H](OC(C)=O)[C@]5(CC)C=CCN6CC[C@]43[C@@H]65)C2)C1` (stereo not given in full), the “activity change, negative = inhibition” value is 1.84% [at 57.7 µM]. The value for `C/C=C1\[C@H](O[C@@H]2O[C@H](CO)[C@@H](O)[C@H](O)[C@H]2O)OC=C2C(=O)OCCc3ccc(O)c(c3)Oc3ccc(cc3)CCOC(=O)C[C@H]21` was 0.352% [at 30.2 µM]. Turning to `CC1=C2C3OC(=O)C(C)C3(O)CCC2(C)CCC1O` (stereo not given), the “activity change, negative = inhibition” value was -9.08%. For `CC1=C(CCC(C)O[C@@H]2O[C@H](CO)[C@@H](O)[C@H](O)[C@H]2O)C(C)(C)CCC1=O` (stereo not given in full), the “activity change, negative = inhibition” value is -6.3% [at 57.7 µM]. On to `O=C(O)C1CN(Cc2ccc(-c3nc4cc(Cc5ccccc5F)ccc4s3)c(F)c2)C1`, for which the “activity change, negative = inhibition” value was 2.04% [at 30.2 µM]. On to `COC(=O)c1cc(OC)cc(OC)c1C(=O)c1c(OC)cc2c(c1O)C1CCCC(C)(O2)O1` (stereo not given), for which the “activity change, negative = inhibition” value was 1.41% [at 57.7 µM].

As to `CC1=C(C)C(=O)OC(C(C)C2CCC3C4C5OC5C5(O)CC(OC6OC(CO)C(OC7OC(C)C(O)C(O)C7O)C(O)C6O)CC(O)C5(C)C4CCC23C)C1` (stereo not given), the “activity change, negative = inhibition” value is 2.73% [at 30.2 µM]. Regarding `CCC(COC)n1nnc2c(Nc3ccc(OC)cc3C)nc(C)cc21` (stereo not given), the “activity change, negative = inhibition” value was -0.591%. Turning to `C[C@H](O)[C@H](O)/C=C/c1cccc(O)c1CO`, the “activity change, negative = inhibition” value is 4.97%. Regarding `CC[C@H](CO)Nc1nc(NCc2ccc(-c3ccccn3)cc2)c2ncn(C(C)C)c2n1`, the “activity change, negative = inhibition” value was 4.8%. Turning to `CC(C)c1nc(-c2ccc(NC(=O)Nc3cccc(C(F)(F)F)c3)c3ccccc23)c2c(N)nccn12`, the “activity change, negative = inhibition” value is -1.24%. As to `CN1CCc2nc(C(=O)N[C@@H]3C[C@@H](C(=O)N(C)C)CC[C@@H]3NC(=O)C(=O)Nc3ccc(Cl)cn3)sc2C1`, the “activity change, negative = inhibition” value is 1.81%. In the case of `CC1(C)CC2=C3C=CC4C5(C)CCC(O)C(C)(C)C5CCC4(C)C3(C)CCC2(C)C(O)C1` (stereo not given), the “activity change, negative = inhibition” value was 0.354% [at 57.7 µM]. Regarding `CN1CCN(C(=O)c2ccc3cc(CCNc4ncnc5ccc(C#N)cc45)ccc3c2)CC1`, the “activity change, negative = inhibition” value was 0.38%. With `O=C(NCc1cccc(O)c1)c1cc2cc(F)ccc2[nH]1`, the “activity change, negative = inhibition” value is -3.71%. Turning to `COc1cc(C(=O)O)ccc1OC1OC(CO)C(O)C(O)C1O` (stereo not given), the “activity change, negative = inhibition” value is 3.54% [at 57.7 µM]. Take `Cc1cccc(/C=N/Nc2cc(N3CCOCC3)n3nc(-c4ccncc4)cc3n2)c1`: the “activity change, negative = inhibition” value is -2.65%.

Consider `CO[C@H]1/C=C/C=C/C=C/C[C@H](OC(=O)[C@@H](C)NC(=O)C2CCCCC2)[C@H](C)[C@@H](O)/C(C)=C/CCc2cc(O)cc(c2)NC(=O)C1`, for which the “activity change, negative = inhibition” value was -10% [at 30.2 µM].

With `CN(C)C1CCN(C(=O)c2ccc(NC(=O)Nc3ccc(-c4nc(N5CCOCC5)nc(N5CCOCC5)n4)cc3)cc2)CC1`, the “activity change, negative = inhibition” value was 3.2%. Take `C[C@@H]1O[C@@H](O[C@H]2[C@H](O[C@H]3[C@H](O[C@H]4CC[C@@]5(C)C(CC[C@]6(C)C5CC=C5[C@@H]7CC(C)(C)C[C@@H](O)[C@]7(C)CC[C@]56C)[C@@]4(C)CO)O[C@H](C(=O)O)[C@@H](O)[C@@H]3O)OC[C@H](O)[C@@H]2O)[C@H](O)[C@H](O)[C@H]1O` (stereo not given in full): the “activity change, negative = inhibition” value is 2.13% [at 30.2 µM]. With `O=C(O)/C=C/c1cc2c(cc1O[C@@H]1O[C@H](CO)[C@@H](O)[C@H](O)[C@H]1O)OCO2`, the “activity change, negative = inhibition” value is 1.45% [at 57.7 µM]. For `C1CCC[C@H]2CCCN3CC[C@@H](CCCCCC[C@@H]4CCCN5CC[C@@H](CC1)O[C@@H]45)O[C@@H]23`, the activity change, negative = inhibition is -0.14% [at 0.247 µM]. `CCCN1CCC(c2cccc(S(C)(=O)=O)c2)CC1`: the “activity change, negative = inhibition” value is -4.81%. `C=C1C(=O)OC2CC3(C)C(CC12)C(C)=CC(O)C3OC(C)=O` (stereo not given): the “activity change, negative = inhibition” value was -11.9% [at 57.7 µM]. As for `CCCCc1nc2cc(/C=C/C(=O)NO)ccc2n1CCN(CC)CC`, the “activity change, negative = inhibition” value was 4.47%. Take `N=c1nc2n(cc1F)C1OC(CO)C(O)C1O2` (stereo not given): the “activity change, negative = inhibition” value was 4.01%.

In the case of `COC(=O)c1ccc(OC(CO)C(O)c2ccc(O)c(OC)c2)c(OC)c1` (stereo not given), the “activity change, negative = inhibition” value is 1.55% [at 57.7 µM].

For `CN(C)C/C=C/C(=O)Nc1cccc(C(=O)Nc2ccc(Nc3nccc(-c4cccnc4)n3)cc2)c1`, the “activity change, negative = inhibition” value was -13.1%. As to `C=C(C(=O)OC)C1C(O)CC2(C)C(O)CCC(=O)C2C1O` (stereo not given), the “activity change, negative = inhibition” value is 4.79%.

On to `CC(C)=CCC[C@](C)(O[C@@H]1O[C@H](CO)[C@@H](O)[C@H](O)[C@H]1O)[C@H]1CC[C@]2(C)[C@@H]1[C@H](O)CC1[C@@]3(C)CC[C@H](O)C(C)(C)C3[C@@H](O[C@@H]3O[C@H](CO)[C@@H](O)[C@H](O)[C@H]3O[C@@H]3OC[C@@H](O)[C@H](O)[C@H]3O)C[C@]12C` (stereo not given in full), for which the “activity change, negative = inhibition” value was 4.73% [at 30.2 µM].

In the case of `Cc1c(NC(=O)c2cc(C(N)=O)nc3cc(F)ccc23)c(C(F)(F)F)nn1Cc1ccc(C#N)cc1`, the “activity change, negative = inhibition” value is 0.0051% [at 30.2 µM]. For `O=C1NC2CCc3nc4ccccc4c(=O)n3C2=Nc2ccccc21` (stereo not given), the “activity change, negative = inhibition” value was 1.19% [at 57.7 µM]. Turning to `CCN(Cc1cccnc1)C(=O)CN(c1ccc(OC)nc1)S(=O)(=O)c1ccccc1C`, the “activity change, negative = inhibition” value was 1.71%.
